The record followed here is PubChem BioAssay (EPA / NIEHS).

As a reminder, the AC50 is the concentration giving half of the maximal activity seen.

SMILES strings stand for the structures. Activity calls are given as the source filed them. How the source made its calls: active means hit-call score of the fitted dose curve at least 0.9, where 1 is the maximum; inactive means score below 0.9.

Paired box protein Pax-6 (Homo sapiens), sequence (P26367 whole entry, looked up): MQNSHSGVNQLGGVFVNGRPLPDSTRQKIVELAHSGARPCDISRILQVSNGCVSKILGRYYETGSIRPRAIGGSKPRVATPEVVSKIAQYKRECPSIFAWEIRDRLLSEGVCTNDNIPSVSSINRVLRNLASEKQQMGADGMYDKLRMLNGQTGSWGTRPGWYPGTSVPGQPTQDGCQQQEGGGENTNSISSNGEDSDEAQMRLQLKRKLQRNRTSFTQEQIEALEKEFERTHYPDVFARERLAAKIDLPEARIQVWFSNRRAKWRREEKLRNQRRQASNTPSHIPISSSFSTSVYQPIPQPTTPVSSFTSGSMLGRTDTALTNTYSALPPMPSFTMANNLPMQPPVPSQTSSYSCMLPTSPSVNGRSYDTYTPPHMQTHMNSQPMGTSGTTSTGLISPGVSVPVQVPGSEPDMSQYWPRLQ

The experiment addresses Paired box protein Pax-6 (Homo sapiens) (UniProt P26367). The experiment can be described thus: ATG_Pax6_CIS: Attagene CIS-FACTORIAL HepG2 Assay for human Paired Box 6 (PAX6) (AID 2282956). To be noted: HepG2 CIS-FACTORIAL PAX6 reporter transcription, RNA readout; actives raise or lower the signal. The procedure, abridged: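 Values derive from bidirectional curve fitting of reporter mRNA signal relative to DMSO. HepG2 cells bearing transfected cis-regulated MRTUs were exposed for 24 h; transcripts were read by RT-PCR and capillary electrophoresis.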
In the case of `O=c1cc(-c2ccccc2)oc2ccc3ccccc3c12`, the molecule was classed as inactive.

On to `O=C(Nc1ccc(Cl)c(Cl)c1)c1cc(Cl)cc(Cl)c1O`, for which the AC50 is 30.5 µM (active).

For `c1ccc2c(c1)CCC2`, the outcome was inactive.

`O=C1Cc2ccccc2N1c1c(Cl)cccc1Cl`: the outcome was inactive.

With `Clc1ccc(Nc2nnc(Cc3ccncc3)c3ccccc23)cc1`, the AC50 is 27 µM (active).

As for `Brc1cc(Br)c(Oc2c(Br)cc(Br)c(Br)c2Br)cc1Br`, the molecule was classed as inactive.

Take `C=CC(=O)OCCC(F)(F)C(F)(F)C(F)(F)C(F)(F)C(F)(F)C(F)(F)F`: the call was inactive.

Consider `O=C(C=C(O)C(F)(F)F)C(F)(F)F`, for which the call was inactive.

On to `Nc1cc(Cl)c(-c2cc(Cl)c(N)cc2Cl)cc1Cl`, for which the outcome was inactive.

As for `CCC(=O)C=Cc1ccc(OC)cc1`, the call was inactive.

Take `COC(O)c1ccccc1` (stereo not drawn): the molecule was classed as inactive.

Take `CC1CCC(C(=O)O)CC1` (stereo not drawn): the outcome was inactive.

As for `CC1CNCC(C)O1` (stereo not drawn), the call was inactive.

With `Cc1ccc(N=Nc2c(O)ccc3ccccc23)c(C)c1`, the call was inactive.

`Nc1ccc(O)c(C(=O)O)c1`: the call was inactive.

Regarding `Cc1[nH]nc2c1N=C(c1ccccc1Cl)c1cc([N+](=O)[O-])ccc1N2`, the molecule was classed as inactive.

Take `O=C(O)C(=O)O`: the call was inactive.

Take `CCc1cccc(CC)c1N(COC)C(=O)CS(=O)(=O)O`: the molecule was called inactive.

Turning to `Clc1ccc2c(Cl)ccnc2c1`, the molecule was called inactive.

`COC1=CC(=O)C[C@@H](C)[C@]12Oc1c(Cl)c(OC)cc(OC)c1C2=O`: the molecule was classed as inactive.

Consider `O=C(Nc1cccc([N+](=O)[O-])c1)c1cc2ccccc2cc1O`, for which the outcome was inactive.

As to `CCc1cccc(CC)c1NC(=O)C(=O)O`, the call was inactive.

Consider `O=CC(F)(F)C(F)(F)C(F)(F)F`, for which the molecule was called inactive.

As for `CCCCCCc1ccc(N)cc1`, the molecule was classed as inactive.

With `COc1cccc(O)c1`, the call was inactive.

Consider `FC(F)(F)C1(F)C(F)(F)C(F)(F)C(F)(F)C1(F)F`, for which the molecule was called inactive.

In the case of `C=CC(=O)OCCC(F)(F)C(F)(F)C(F)(F)C(F)(F)C(F)(F)C(F)(F)C(F)(F)C(F)(F)F`, the outcome was inactive.

Take `CCCCCc1ccc(O)cc1`: the result was inactive.

With `O=C1OC(=O)c2cc(-c3ccc4c(c3)C(=O)OC4=O)ccc21`, the result was inactive.

Consider `FC(F)(F)C(F)(F)C(F)(F)C(F)(F)I`, for which the call was inactive.

In the case of `OCCN1CN(CCO)CN(CCO)C1`, the AC50 is 173 µM (active).

For `Oc1c(Cl)cc(Cl)cc1Sc1cc(Cl)cc(Cl)c1O`, the call was inactive.

As to `COc1cc([N+](=O)[O-])ccc1N`, the molecule was called inactive.

Consider `CC(C)(c1ccc(Oc2ccc(N)cc2)cc1)c1ccc(Oc2ccc(N)cc2)cc1`, for which the outcome was inactive.

Regarding `CCCC=O`, the call was inactive.

Turning to `CCCCCCCCC(C)=O`, the molecule was classed as inactive.

Regarding `NC(C(F)(F)F)C(F)(F)F`, the molecule was classed as inactive.

On to `Cc1ccc(C)c(S(=O)(=O)O)c1`, for which the molecule was classed as inactive.
